Experimental data reported in PubChem BioAssay (EPA / NIEHS).
Calls of active or inactive are those of the source. The calls were made as follows: active = hit-call score of the fitted dose curve at least 0.9, where 1 is the maximum; inactive = score below 0.9.

What was measured:
Conditions in all cases: mRNA level, 48 h; actives raise or lower the signal
[1] = read-out: adenosine kinase (ADK) gene, ADK (gene 132); experiment: LTEA_HepaRG_ADK: Life Technologies and Expression Analysis (LTEA) Assay for adenosine kinase (ADK) gene using HepaRG (AID 2283471)
Summary of the method: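 Following 48 h exposure of HepaRG cells in 0.5% DMSO (top concentration 100 uM, duplicate wells), ADK mRNA induction or suppression was measured by qRT-PCR, normalised to ACTB/GAPDH/POLR2A, and fitted bidirectionally relative to vehicle.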

[2] = read-out: Alpha-fetoprotein (AFP) gene, AFP (gene 174); experiment: LTEA_HepaRG_AFP: Life Technologies and Expression Analysis (LTEA) Assay for Alpha-fetoprotein (AFP) gene using HepaRG (AID 2283472)
Summary of the method: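 After a 48 h plating period, cells are moved to serum-free induction medium and dosed in duplicate (100 uM maximum, half-log dilutions, 0.5% DMSO) for another 48 h. Total RNA goes to TaqMan qRT-PCR; AFP signal is housekeeping-normalized.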

BCL2L11 (gene 10018) = experiment: LTEA_HepaRG_BCL2L11: Life Technologies and Expression Analysis (LTEA) Assay for Bcl-2 (BCL2L11) gene using HepaRG (AID 2283473)
Summary of the method: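 Differentiated human HepaRG cells were exposed 48 h in serum-free induction medium to eight half-log concentrations up to 100 uM in 0.5% DMSO, in duplicate. BCL2L11 mRNA was quantified by TaqMan qRT-PCR, normalized to ACTB, GAPDH and POLR2A; induction or repression fitted versus DMSO.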

[3] = read-out: Apolipoprotein A-V (APOA5) gene, APOA5 (gene 116519); experiment: LTEA_HepaRG_APOA5: Life Technologies and Expression Analysis (LTEA) Assay for Apolipoprotein A-V (APOA5) gene using HepaRG (AID 2283474)
Summary of the method: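 Differentiated HepaRG cells in serum-free induction medium, exposed 48 h in duplicate to eight half-log concentrations topping at 100 uM (0.5% DMSO). APOA5 mRNA by Fluidigm TaqMan qRT-PCR, normalized to ACTB, GAPDH and POLR2A; bidirectional fit versus DMSO.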

[4] = read-out: Apoptosis regulator Bcl-2 (Homo sapiens) (UniProt P10415); experiment: LTEA_HepaRG_BCL2: Life Technologies and Expression Analysis (LTEA) Assay for Bcl-2 gene using HepaRG (AID 2283475)
Summary of the method: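 Expression change of BCL2 mRNA in HepaRG after 48 h dosing, quantified by TaqMan qRT-PCR against three endogenous controls. Concentration-response used eight points up to 100 uM, vehicle 0.5% DMSO.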

[5] = read-out: Bcl-2 (BID) gene, BID (gene 637); experiment: LTEA_HepaRG_BID: Life Technologies and Expression Analysis (LTEA) Assay for Bcl-2 (BID) gene using HepaRG (AID 2283476)
Summary of the method: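 Gain or loss of BID expression is fitted relative to 0.5% DMSO vehicle. Human HepaRG liver cells received a 48 h chemical exposure over an eight-point concentration range.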

Caspase-3 (Homo sapiens) = Caspase-3 (Homo sapiens) (UniProt P42574); experiment: LTEA_HepaRG_CASP3: Life Technologies and Expression Analysis (LTEA) Assay for cysteine-aspartic acid protease (CASP3) using HepaRG (AID 2283477)
Summary of the method: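 Differentiated HepaRG cells, plated 48 h, were treated in duplicate in serum-free induction medium for 48 h with eight half-log concentrations up to 100 uM in 0.5% DMSO. CASP3 mRNA measured by qRT-PCR, normalized to ACTB, GAPDH, POLR2A.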

[6] = read-out: Cytochrome P450 (CYP24A1), CYP24A1 (gene 1591); experiment: LTEA_HepaRG_CYP24A1: Life Technologies and Expression Analysis (LTEA) Assay for Cytochrome P450 (CYP24A1) using HepaRG (AID 2283478)
Summary of the method: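 HepaRG cells plated 48 h, then exposed in duplicate in serum-free induction medium for 48 h to 8-point half-log series from 100 uM in 0.5% DMSO. CYP24A1 mRNA by Fluidigm qRT-PCR, normalized to ACTB, GAPDH, POLR2A; bidirectional fit versus DMSO.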

[7] = read-out: Cytochrome P450 (CYP1A2), CYP1A2 (gene 1544); experiment: LTEA_HepaRG_CYP1A2: Life Technologies and Expression Analysis (LTEA) Assay for Cytochrome P450 (CYP1A2) using HepaRG (AID 2283479)
Summary of the method: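 Differentiated human HepaRG cells in serum-free induction medium exposed 48 hours in duplicate to 8 half-log concentrations from 100 uM, 0.5% DMSO. CYP1A2 mRNA quantified by qRT-PCR, normalized to ACTB, GAPDH and POLR2A; bidirectional fitting versus DMSO.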

[8] = read-out: cysteine-aspartic acid protease (CASP8), CASP8 (gene 841); experiment: LTEA_HepaRG_CASP8: Life Technologies and Expression Analysis (LTEA) Assay for cysteine-aspartic acid protease (CASP8) using HepaRG (AID 2283480)
Summary of the method: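 Differentiated human HepaRG cells, plated 48 h then switched to serum-free induction medium, were exposed in duplicate for 48 h to 8 half-log concentrations up to 100 uM in 0.5% DMSO. CASP8 mRNA was quantified by qRT-PCR, normalized to ACTB/GAPDH/POLR2A.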

[9] = read-out: Cytochrome P450 (CYP2B6), CYP2B6 (gene 1555); experiment: LTEA_HepaRG_CYP2B6: Life Technologies and Expression Analysis (LTEA) Assay for Cytochrome P450 (CYP2B6) using HepaRG (AID 2283481)
Summary of the method: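 Differentiated human HepaRG cells in serum-free induction medium, dosed in duplicate for 48 h over 8 half-log concentrations topping at 100 uM (0.5% DMSO). CYP2B6 mRNA measured by TaqMan qRT-PCR, normalized to ACTB, GAPDH, POLR2A; bidirectional fit versus DMSO.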

[10] = read-out: Cytochrome P450 2C19 (Homo sapiens) (UniProt P33261); experiment: LTEA_HepaRG_CYP2C19: Life Technologies and Expression Analysis (LTEA) Assay for CYP2C19 using HepaRG (AID 2283482)
Summary of the method: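 Differentiated HepaRG cells in serum-free induction medium exposed 48 h in duplicate, 8 concentrations from 100 uM by half-log steps in 0.5% DMSO. CYP2C19 mRNA measured by TaqMan qRT-PCR, normalized to ACTB, GAPDH, POLR2A. Bidirectional fit versus DMSO.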

CYP2C8 (gene 1558) = experiment: LTEA_HepaRG_CYP2C8: Life Technologies and Expression Analysis (LTEA) Assay for CYP2C8 using HepaRG (AID 2283483)
Summary of the method: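 Differentiated human HepaRG cells were exposed for 48 h in serum-free induction medium to eight half-log concentrations up to 100 uM in 0.5% DMSO, in duplicate. CYP2C8 mRNA was measured by TaqMan qRT-PCR, normalized to ACTB, GAPDH and POLR2A, and fitted bidirectionally against DMSO.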

CYP2C9 (gene 1559) = experiment: LTEA_HepaRG_CYP2C9: Life Technologies and Expression Analysis (LTEA) Assay for CYP2C9 using HepaRG (AID 2283484)
Summary of the method: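 Differentiated human HepaRG cells were exposed 48 h in serum-free induction medium to eight half-log concentrations up to 100 uM in 0.5% DMSO. CYP2C9 mRNA was measured by qRT-PCR, normalized to ACTB, GAPDH and POLR2A, and fitted bidirectionally against DMSO.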

CYP2E1 (gene 1571) = experiment: LTEA_HepaRG_CYP2E1: Life Technologies and Expression Analysis (LTEA) Assay for CYP2E1 using HepaRG (AID 2283485)
Summary of the method: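 Differentiated HepaRG cells were treated in duplicate for 48 h with chemicals in 0.5% DMSO, from 100 uM downward in half-log dilutions. RNA was then analysed by qRT-PCR for CYP2E1 induction or loss.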

CYP4A11 (gene 1579) = experiment: LTEA_HepaRG_CYP4A11: Life Technologies and Expression Analysis (LTEA) Assay for CYP4A11 using HepaRG (AID 2283486)
Summary of the method: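 Differentiated HepaRG cells, 48 h after plating, exposed in duplicate for 48 h to 8 half-log concentrations up to 100 uM in 0.5% DMSO in serum-free induction medium. CYP4A11 mRNA measured by TaqMan qRT-PCR, normalized to ACTB, GAPDH and POLR2A.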

[11] = read-out: Cytochrome P450 3A4 (Homo sapiens) (UniProt P08684); experiment: LTEA_HepaRG_CYP3A4: Life Technologies and Expression Analysis (LTEA) Assay for CYP3A4 using HepaRG (AID 2283487)
Summary of the method: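 In a human hepatic line (HepaRG), duplicate wells were treated 48 h with up to 100 uM chemical in half-log dilutions. Endpoint: CYP3A4 mRNA induction or loss relative to 0.5% DMSO vehicle, by qRT-PCR.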

[12] = read-out: DNA damage-inducible transcript 3 (DDIT3), DDIT3 (gene 1649); experiment: LTEA_HepaRG_DDIT3: Life Technologies and Expression Analysis (LTEA) Assay for DNA damage-inducible transcript 3 (DDIT3) using HepaRG (AID 2283488)
Summary of the method: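 Changes in DDIT3 transcript, in either direction relative to 0.5% DMSO vehicle, were quantified by TaqMan qRT-PCR after 48 h chemical exposure of HepaRG cells at 8 concentrations, maximum 100 uM.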

[13] = read-out: Pro-epidermal growth factor (Homo sapiens) (UniProt P01133); experiment: LTEA_HepaRG_EGF: Life Technologies and Expression Analysis (LTEA) Assay for Epidermal growth factor (EGF) using HepaRG (AID 2283489)
Summary of the method: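 HepaRG cells (~100,000/well, 48 h pre-culture) exposed in duplicate for 48 h in serum-free induction medium to 8 half-log concentrations up to 100 uM in 0.5% DMSO. EGF mRNA by qRT-PCR, normalized to ACTB/GAPDH/POLR2A; bidirectional fit versus DMSO.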

[14] = read-out: Early growth response protein 1 (EGR1) transcription factor, EGR1 (gene 1958); experiment: LTEA_HepaRG_EGR1: Life Technologies and Expression Analysis (LTEA) Assay for Early growth response protein 1 (EGR1) transcription factor using HepaRG (AID 2283490)
Summary of the method: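 Differentiated human HepaRG cells in serum-free induction medium were exposed in duplicate for 48 h to eight concentrations (top 100 uM, half-log steps) in 0.5% DMSO. EGR1 mRNA was quantified by qRT-PCR, normalized to ACTB, GAPDH and POLR2A, and fitted bidirectionally versus DMSO.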

Measured: AC50

Sequence of Caspase-3 (Homo sapiens) (P42574 whole entry, looked up): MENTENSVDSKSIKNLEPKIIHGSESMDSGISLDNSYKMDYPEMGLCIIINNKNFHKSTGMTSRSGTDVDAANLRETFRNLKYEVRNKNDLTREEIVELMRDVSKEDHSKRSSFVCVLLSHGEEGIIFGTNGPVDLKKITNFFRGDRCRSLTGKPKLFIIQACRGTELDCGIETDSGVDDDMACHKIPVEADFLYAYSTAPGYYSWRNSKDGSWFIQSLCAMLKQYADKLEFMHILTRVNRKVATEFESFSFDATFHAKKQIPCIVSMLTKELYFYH
Sequence of Cytochrome P450 2C19 (Homo sapiens) (P33261 whole entry, looked up): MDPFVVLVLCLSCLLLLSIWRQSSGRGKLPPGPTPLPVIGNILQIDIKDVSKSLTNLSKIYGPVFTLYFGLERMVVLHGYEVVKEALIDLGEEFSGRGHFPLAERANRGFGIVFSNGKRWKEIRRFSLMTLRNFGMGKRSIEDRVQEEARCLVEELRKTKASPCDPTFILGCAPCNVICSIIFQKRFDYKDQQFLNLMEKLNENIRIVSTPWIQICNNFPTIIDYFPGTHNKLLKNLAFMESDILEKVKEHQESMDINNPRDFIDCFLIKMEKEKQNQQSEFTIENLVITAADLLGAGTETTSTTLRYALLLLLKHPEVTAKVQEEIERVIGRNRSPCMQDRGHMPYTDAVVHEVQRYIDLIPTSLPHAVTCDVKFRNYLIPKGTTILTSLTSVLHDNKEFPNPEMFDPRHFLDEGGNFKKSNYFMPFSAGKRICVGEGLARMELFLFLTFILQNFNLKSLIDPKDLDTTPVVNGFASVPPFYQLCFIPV
Sequence of Cytochrome P450 3A4 (Homo sapiens) (P08684 whole entry, looked up): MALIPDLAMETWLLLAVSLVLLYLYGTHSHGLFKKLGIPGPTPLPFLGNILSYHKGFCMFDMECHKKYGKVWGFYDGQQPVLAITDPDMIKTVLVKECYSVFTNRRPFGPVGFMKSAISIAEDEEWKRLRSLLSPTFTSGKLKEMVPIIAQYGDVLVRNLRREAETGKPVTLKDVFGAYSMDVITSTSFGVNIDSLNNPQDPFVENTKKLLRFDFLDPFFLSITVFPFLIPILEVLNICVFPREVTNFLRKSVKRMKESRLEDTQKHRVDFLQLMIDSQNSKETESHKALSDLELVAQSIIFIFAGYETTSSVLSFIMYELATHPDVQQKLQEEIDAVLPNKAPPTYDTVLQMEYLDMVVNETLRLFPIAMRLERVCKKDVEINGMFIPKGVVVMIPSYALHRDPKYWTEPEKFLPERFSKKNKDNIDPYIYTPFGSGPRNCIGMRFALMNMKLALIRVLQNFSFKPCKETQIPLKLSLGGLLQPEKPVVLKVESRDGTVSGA
Sequence of Apoptosis regulator Bcl-2 (Homo sapiens) (P10415 whole entry, looked up): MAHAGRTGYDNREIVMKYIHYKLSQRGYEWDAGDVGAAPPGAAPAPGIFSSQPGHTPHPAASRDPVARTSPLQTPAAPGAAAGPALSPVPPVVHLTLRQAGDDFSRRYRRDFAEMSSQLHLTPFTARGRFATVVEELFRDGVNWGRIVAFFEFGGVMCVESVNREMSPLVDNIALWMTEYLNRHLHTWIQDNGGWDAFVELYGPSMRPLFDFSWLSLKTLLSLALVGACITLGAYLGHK

COP(=S)(OC)SCn1nnc2ccccc2c1=O
active: [7] 33.6 µM | [9] 6.27 µM | [10] 40.9 µM | [11] 25 µM
inactive: all other assays above

O=C(O)c1c(Cl)ccc2cc(Cl)cnc12
inactive: all assays above

CCOc1cc(C(C)(C)C)ccc1C1COC(c2c(F)cccc2F)=N1 (stereo not given)
active: [2] 25.7 µM | [9] 8.33 µM | [10] 8.34 µM | CYP2C8 (gene 1558) 7.92 µM | CYP2E1 (gene 1571) 18.7 µM | CYP4A11 (gene 1579) 57.4 µM | [11] 4.8 µM | [12] 52.1 µM
inactive: all other assays above
